Sampled rows, rich in hits. Any-hit rate of the full collection: about 12%.
JMJD2A Tudor inh: JMJD2A Tudor domain (human) inhibition; O75164; AlphaScreen JMJD2A-Tudor / H3K4me3 peptide binding; Potency, µM (top dose mostly 114 µM), inactives show at the highest dose activity change, negative = inhibition, actives largely listed as inhibitors; actives 4.4% (n = 390,000); further: on the % scale 0 is the no-effect control and ±100 the full control effect; nearly all actives have a fitted effect of over 50% in size
HP1b binding inh: blocks HP1-beta chromodomain binding to methylated histone tails; P83916; AlphaScreen HP1-beta / biotin-H3K9me3 peptide binding; Potency, µM (titrated, usually from 114 µM), without a hit: at the top dose activity change, negative = inhibition, actives largely listed as inhibitors; actives 0.56% (n = 390,000); further: nearly all actives have a fitted effect of over 70% in size
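Compound inhibition of the preformed complex between 50 nM HP1-beta and 50 nM biotinylated H3K9me3 peptide was read by AlphaScreen. Buffer was PBS pH 7.4 with 0.01% Tween-20. Incubations ran 30 min at room temperature, with 10 ug/mL donor/acceptor beads.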
L3MBTL1 inh: inhibitors of human L3MBTL1. AlphaScreen L3MBTL1–H3K9me1 peptide binding. Potency, µM (titrated, usually from 57.1 µM), without a hit: at the highest dose activity, negative = inhibition, hits mostly inhibitors. actives 0.66% (n = 230,000). AID 485360; further: on the % scale 0 is the no-effect control and ±100 the full control effect; nearly all actives have a fitted effect of over 60% in size
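AlphaScreen assay: L3MBTL1 (50 nM final) was preincubated 30 min at room temperature with biotinylated H3(1-15)K9me1 peptide (75 nM final), then 30 min with library compounds; streptavidin donor and nickel chelate acceptor beads (10 ug/mL final) added, 30 min dark.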
BAZ2B block: blocks human BAZ2B; AlphaScreen BAZ2B-H3K14Ac peptide displacement; Potency, µM (series often up to 114 µM), without a hit: at the highest dose activity change, negative = inhibition, usual class: inhibitors; actives 4.4% (n = 360,000); AID 504333; further: on the % scale 0 is the no-effect control and ±100 the full control effect; nearly all actives have a fitted effect of over 60% in size
Target sequence (Q9UIF8 whole entry, looked up): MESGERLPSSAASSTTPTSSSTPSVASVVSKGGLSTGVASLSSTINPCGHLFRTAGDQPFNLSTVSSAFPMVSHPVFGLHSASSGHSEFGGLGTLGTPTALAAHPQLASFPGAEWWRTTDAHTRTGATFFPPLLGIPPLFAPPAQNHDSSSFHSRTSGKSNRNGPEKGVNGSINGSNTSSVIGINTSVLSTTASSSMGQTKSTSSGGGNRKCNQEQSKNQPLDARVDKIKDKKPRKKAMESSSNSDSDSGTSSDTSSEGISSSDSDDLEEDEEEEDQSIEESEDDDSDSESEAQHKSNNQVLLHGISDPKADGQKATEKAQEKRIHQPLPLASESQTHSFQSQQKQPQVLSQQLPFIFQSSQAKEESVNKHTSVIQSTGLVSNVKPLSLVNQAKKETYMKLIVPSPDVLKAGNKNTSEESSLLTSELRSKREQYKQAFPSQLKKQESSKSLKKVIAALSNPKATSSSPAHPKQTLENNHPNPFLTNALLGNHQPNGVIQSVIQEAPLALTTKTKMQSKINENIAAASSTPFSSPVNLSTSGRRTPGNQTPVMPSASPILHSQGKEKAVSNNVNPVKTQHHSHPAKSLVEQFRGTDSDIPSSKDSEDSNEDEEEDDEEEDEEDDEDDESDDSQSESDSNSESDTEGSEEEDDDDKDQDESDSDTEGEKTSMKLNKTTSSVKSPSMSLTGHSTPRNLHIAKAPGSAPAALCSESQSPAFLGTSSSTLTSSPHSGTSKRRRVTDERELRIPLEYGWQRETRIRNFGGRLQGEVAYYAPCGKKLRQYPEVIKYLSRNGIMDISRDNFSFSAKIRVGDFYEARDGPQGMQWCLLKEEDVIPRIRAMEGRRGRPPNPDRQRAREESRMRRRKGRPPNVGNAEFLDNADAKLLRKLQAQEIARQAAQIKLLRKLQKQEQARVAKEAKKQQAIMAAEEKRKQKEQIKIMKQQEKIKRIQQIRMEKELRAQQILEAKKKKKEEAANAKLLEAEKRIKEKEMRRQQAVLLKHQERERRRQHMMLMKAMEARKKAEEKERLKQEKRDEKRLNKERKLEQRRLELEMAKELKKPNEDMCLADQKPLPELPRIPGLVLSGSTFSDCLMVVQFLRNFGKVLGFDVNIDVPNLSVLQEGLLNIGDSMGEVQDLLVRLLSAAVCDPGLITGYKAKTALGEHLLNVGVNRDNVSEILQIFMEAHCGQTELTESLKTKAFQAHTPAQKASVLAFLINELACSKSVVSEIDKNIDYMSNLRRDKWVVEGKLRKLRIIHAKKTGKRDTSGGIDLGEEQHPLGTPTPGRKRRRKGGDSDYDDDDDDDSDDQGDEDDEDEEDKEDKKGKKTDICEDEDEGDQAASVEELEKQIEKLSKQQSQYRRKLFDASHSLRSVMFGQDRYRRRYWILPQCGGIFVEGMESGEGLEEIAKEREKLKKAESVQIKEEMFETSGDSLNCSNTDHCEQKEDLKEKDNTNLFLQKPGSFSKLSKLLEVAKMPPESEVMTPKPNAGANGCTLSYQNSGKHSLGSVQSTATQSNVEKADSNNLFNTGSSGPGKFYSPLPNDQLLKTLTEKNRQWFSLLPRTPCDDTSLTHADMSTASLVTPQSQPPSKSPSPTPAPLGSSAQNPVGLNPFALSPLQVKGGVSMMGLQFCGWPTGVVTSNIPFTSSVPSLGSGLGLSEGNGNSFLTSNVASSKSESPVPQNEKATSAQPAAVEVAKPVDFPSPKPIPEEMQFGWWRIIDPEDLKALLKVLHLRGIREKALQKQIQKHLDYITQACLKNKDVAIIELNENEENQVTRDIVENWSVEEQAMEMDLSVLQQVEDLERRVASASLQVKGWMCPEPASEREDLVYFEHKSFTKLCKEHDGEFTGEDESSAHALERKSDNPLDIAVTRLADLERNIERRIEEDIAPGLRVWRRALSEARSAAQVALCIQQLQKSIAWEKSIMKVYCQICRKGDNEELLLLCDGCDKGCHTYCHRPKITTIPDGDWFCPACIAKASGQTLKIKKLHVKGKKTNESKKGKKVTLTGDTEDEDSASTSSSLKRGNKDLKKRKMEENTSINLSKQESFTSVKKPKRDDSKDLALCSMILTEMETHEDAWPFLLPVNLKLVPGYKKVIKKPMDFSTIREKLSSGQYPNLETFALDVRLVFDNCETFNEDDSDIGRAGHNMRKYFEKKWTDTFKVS
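AlphaScreen luminescence quantifies BAZ2B engagement of H3K14Ac peptide; the protein and biotinylated peptide are both at 50 nM final, buffer PBS pH 7.4 with 0.01% Tween-20, all steps at room temperature.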
G9a block: blocks human histone lysine methyltransferase G9a. G9a H3K9 monomethylation, AlphaScreen, 2 h. Potency, µM (highest dose often 102 µM), inactives show at the top dose activity, negative = inhibition, most hits filed as inhibitors. Q96KQ7. actives 8.8% (n = 350,000); further: on the % scale 0 is the no-effect control and ±100 the full control effect; nearly all actives have a fitted effect of over 75% in size
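Enzyme 20 nM + cpd, 15 min RT; add b-H3K9 pep 500 nM / SAM 20 uM; 2 h RT; anti-H3K9me1 Ab 0.5 ug/mL + SA donor / anti-rabbit acceptor beads 20 ug/mL each, 10 min; AlphaScreen read.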
Sfp inh: inhibitors of Bacillus subtilis Sfp phosphopantetheinyl transferase; Q9F4F7; Biochemical Sfp PPTase activity, qHTS; Potency, µM, without a hit: largest response in the series, negative = inhibition, actives largely listed as inhibitors; actives 3.5% (n = 310,000);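 further: the enzyme is Sfp with the accession as filed and its product quenches rhodamine fluorescence; 0% = enzyme reaction without inhibitor and -100% = no enzyme wells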
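After 15 min at room temperature with compound, 15 nM Sfp received 5 uM rhodamine-CoA plus 12.5 uM BHQ-2-ybbR (50 mM Hepes pH 7.6, 10 mM MgCl2). Rate came from the fluorescence difference over 30 min, ex 525/em 598 nm.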
Starred values were filed as active, the others as inactive; ? = inconclusive; / = no result given; ! = not confirmed by another sample; [ ] = remark or other dose. The call rests on the fitted dose curve; in most records, active means well fitted curve in the direction sought with a large enough effect; inconclusive means small, poorly fitted or top-dose-only effect, or another doubt; inactive means no such curve, though single readings can be large; an effect the other way counts as inactive or inconclusive. Potency means the concentration at half of the fitted maximal effect.

SMILES	JMJD2A Tudor inh	HP1b binding inh	L3MBTL1 inh	BAZ2B block	G9a block	Sfp inh
CCOc1ccc(S(=O)(=O)N2CCN(C(=O)CN3C(=O)NC4(CCCC4)C3=O)CC2)cc1	-1.4%	35.0%	8.2%	0.4%	31.6µM*	/
CCOc1ccc(-c2c(C)nn3c(C)c(C(=O)NCCc4ccc(C)cc4)cnc23)cc1OCC	-31.7%	54.4%	/	-14.2%	7.3%[59 µM]	/
CC(=O)NC(=S)NNC(=O)C(c1ccccc1)c1ccccc1	?	24.0%	41.2%	7.3%	11.2µM*	3.1%
CCN1CCN(c2ccc(S(=O)(=O)N3CCCCC3)cc2NC(=O)c2ccccc2)CC1	-15.2%	21.3%	-6.1%	-11.0%	10µM*	/
Cc1csc(Nc2ccccc2)[n+]1-c1ccccc1	22.4µM*	28.2µM*	-6.1%	44.7µM*	10µM*	5.8%
COc1ccc(C(=O)CC(=O)c2ccc(F)cc2)cc1	5.8%	103.2%	/	/	/	/
O=C(O)c1cccc(-c2cccc(-c3nn4c(=O)cc(N5CCNCC5)nc4s3)c2)c1	-25.9%	/	/	/	/	/
COc1ccc(NC(=O)CSc2nc3ccccc3n2Cc2cccc(OC)c2)cc1	2.0%	60.5%	/	?	30.4%[59 µM]	/
CCCCOc1ccc(CNC(=O)C2CCN(c3nnc(-n4cccc4CNc4ccc(C)cc4)s3)CC2)cc1	1.5%	36.2%	/	3.0%	4.2%[59 µM]	/
CCSc1nc2ccccc2n1CCC(=O)O	-11.5%	12.9%	0.9%	5.9%	?	2.0%
COCCNC(=O)/C(C#N)=C\c1ccc(CNC(=O)C(=O)Nc2ccc(C)c(C)c2)o1	-8.9%	36.1%	-9.3%	-16.9%	-8.0%	-0.7%
Cc1cccc(NC(=O)c2oc3ccc(S(=O)(=O)N(C)C4CCCCC4)cc3c2C)c1C	-22.6%	26.1%	/	-3.7%	14.5%[59 µM]	/
NC1=NC(=O)/C(=C\c2ccc(-c3ccc(Cl)cc3)o2)S1	-15.7%	21.8%	-4.0%	-8.1%	?	8.9%
Cc1cc([N+](=O)[O-])ccc1NC(c1nnc(-c2ccccc2)o1)c1ccccc1F (centres undefined)	-24.3%	25.0%	/	-28.3%	-8.8%[59 µM]	/
O=C(Nc1ccc(N2CCOCC2)c(C(=O)O)c1)c1ccco1	/	/	/	-0.9%	56.2µM*	12.1%
Cc1ccnc(NC(c2ccccc2)c2ccc3cccnc3c2O)c1 (centres undefined)	14.1µM*	-20.9%[57 µM]	/	/	/	/
c1ccc(N2CCN(c3ccccc3)C2c2cccnc2)cc1	?	-18.1%	-18.3%	?	?	-3.4%
Cc1noc(NS(=O)(=O)c2ccc(NC(=O)CSc3nc4c(cc3C#N)CCCC4)cc2)c1C	-12.4%	39.0%	-0.1%	-8.9%	25.1µM*	?
O=c1cc(-c2ccc(O)c(O)c2)oc2cc(O[C@@H]3O[C@H](CO)[C@@H](O)[C@H](O)[C@H]3O)cc(O)c12	12.6µM*	5.0%	3.98µM*	/	/	-7.8%
Cc1ccc(NC(=O)N2CC3CCCN3c3ccccc32)c(C)c1 (centres undefined)	50.1µM*	?	/	7.0%	-4.1%[59 µM]	/
CC[C@H]1OC(=O)[C@H](C)C(=O)[C@H](C)[C@@H](OC2O[C@H](C)C[C@H](N(C)C)[C@@H]2O)[C@@](C)(OC)C[C@@H](C)C(=O)[C@@H](C)C2N(CCCCn3cnc(-c4cccnc4)c3)C(=O)O[C@@]21C (some centres undefined)	/	/	/	/	-44.7%[12.7 µM]	8.5%
CCn1cc(Cl)c(C(=O)NNC(=O)CCn2cc([N+](=O)[O-])cn2)n1	-10.0%	30.3%	1.9%	-4.2%	-12.9%[59 µM]	0.0%
O=C(NC1CC(=O)N(c2cccc(F)c2)C1)c1ccc(S(=O)(=O)N2CCCC2)cc1 (centres undefined)	-11.4%	19.1%	/	-2.6%	9.4%[59 µM]	/
CCN(C(=O)CSc1nc2n[nH]c(C)c2c(=N)n1-c1cccc(OC)c1)c1cccc(C)c1	?	28.7%	/	?	-31.8%[59 µM]	/
CCCCn1c(N)c(N(CCOC)C(=O)C2CCN(S(=O)(=O)c3ccc(C)c(C)c3)CC2)c(=O)[nH]c1=O	-17.9%	35.3%	1.2%	-4.5%	50.1µM*	/
CC1=C(C(=O)Nc2ccc(F)cc2)C(c2ccncc2)C2=C(CCCC2=O)N1 (centres undefined)	8.7%[57.1 µM]	30.6%	-15.1%	10.9%	-10.9%[59 µM]	11.5%
COc1cc(NC(=S)N2CCCCC2C)cc(OC)c1OC (centres undefined)	-4.2%	39.8%	?	-19.4%	-49.4%	44.7µM*

Bioassay records deposited in PubChem by National Center for Advancing Translational Sciences (NCATS).
